# Source: PubChem BioAssay (NCATS)
# Inconclusive results are not listed. Active and inactive are the calls of the source. The call rests on the fitted dose curve; in most records, active means well fitted inhibition curve with a large enough effect; inconclusive means small, poorly fitted or top-dose-only effect; inactive means no such curve, though single readings can be large or run the other way.
# Experiment: HTS Assay for Allosteric Antagonists of the Human D2 Dopamine Receptor: Hit Validation in HTRF (AID 624455);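 further: stable D1 dopamine receptor cell line scored for blocking the D1 response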
# Details: Cells stably expressing D1 dopamine receptor, inhibition mode; series mostly up to 46.1 µM; activity, negative = inhibition: at the top concentration
# Procedure, shortened: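 Hits were examined in an HTRF assay using cells stably expressing the D1 dopamine receptor, scoring inhibition of the D1-mediated response. The preceding primary screen tracked calcium flux after an EC80 dopamine addition in force-coupled, inducible Hek293 Trex D2 cells.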
# On the % scale 0 is the no-effect control and ±100 the full control effect; potency means the concentration at half of the fitted maximal effect.
SMILES,"activity, negative = inhibition",Potency
Cc1ccc(S(=O)(=O)/C=C/C#N)cc1,9.62% (inactive),
OC[C@H]1O[C@@H](n2cnc3c(Nc4ccccc4)ncnc32)[C@H](O)[C@@H]1O,0.778% (inactive),
NC(CCCP(=O)(O)O)C(=O)O (centres undefined),-2.5% (inactive),
NC(=S)NCCC[C@H](N)C(=O)O,-0.59% (inactive),
COc1cc2nc(N3CCN(C(=O)OCc4ccccc4)C(C(=O)NC(C)(C)C)C3)nc(N)c2cc1OC (centres undefined),10.1% (inactive),
Oc1ccc(C2CNCc3sccc32)cc1O (centres undefined),,146 nM (active)
NC(=S)c1ccc[n+]([C@@H]2O[C@@H](COP(=O)([O-])OP(=O)(O)OC[C@H]3O[C@@H](n4cnc5c(N)ncnc54)[C@H](OP(=O)(O)O)[C@@H]3O)C(O)C2O)c1 (some centres undefined),-5.43% (inactive),
NCCCCCCCCCCN,-0.896% (inactive),
COC(=O)c1c(C)[nH]c(C)c1C(=O)c1ccccc1Cc1ccccc1,6.27% (inactive),
O=C(O)c1cc(=O)c2c(Cl)cc(Cl)cc2[nH]1,-5.45% (inactive),
CN(C)CCCO[C@@H]1[C@H]2OC(C)(C)O[C@H]2O[C@@H]1[C@H](O)CO,-2.54% (inactive),
CC1CN(S(=O)(=O)c2cccc3cnccc23)CCN1 (centres undefined),-2.91% (inactive),
N=C(N)SCCc1ccc(CCSC(=N)N)cc1,-2.1% (inactive),
CC(N)C(=O)OC(C)(C)Cc1ccc(Cl)cc1 (centres undefined),-7.88% (inactive),
Cc1ccc(O)c(N=Nc2ccccc2)n1,22.6% (inactive),
COc1cccc(OC)c1OCCNCC1COc2ccccc2O1 (centres undefined),,92 nM (active)
NC[C@H]1O[C@@H](n2cnc3c(N)ncnc32)[C@H](O)[C@@H]1O,-6.82% (inactive),
Ic1ccc(N2CCN(Cc3c[nH]c4ncccc34)CC2)cc1,-9.32% (inactive),
C[C@@H](CN1CCC(Cc2ccccc2)CC1)[C@@H](O)c1ccc(O)cc1,4.16% (inactive),
